# Screening data from PubChem BioAssay.
# The sample as a whole holds a higher share of hits than the screen did.
# nsP2pro primary – Primary qHTS for inhibitors of NSP2Pro chikungunya virus (CHIKV); FRET peptide cleavage, nsP2pro, fluorescence 1 h; AID 1964107, 2024; Potency, µM (top dose mostly 24.9 µM), for inactives: at the top dose activity change, negative = inhibition, actives largely listed as inhibitors; actives 1.1% (n = 31,000); note: nearly all actives have a fitted effect of over 60% in size
#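 Purified recombinant nsP2pro (150 nM final) in 10 mM Tris-HCl pH 8.0 with 0.01% Tween 20 was preincubated 15 min at room temperature with compound (7 concentrations, up to 25 uM). FRET peptide 2 substrate (2.5 uM final) was then added; fluorescence was read after 1 h.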
# CHIKV nsP2 cell – Secondary cell base assay for inhibitors of NSP2Pro Chikungunya virus (CHIKV); shares compounds with nsP2pro primary; AID 1964100, 2024; actives 10% (n = 450); Potency, µM (top dose mostly 51.1 µM), inactives show at the highest dose activity change, negative = inhibition, hits mostly inhibitors; cell-based CHIKV nsP2 protease reporter assay; note: nearly all actives have a fitted effect of over 70% in size
# CHIKV NSP2 FL – Selectivity profile for inhibitors of NSP2Pro chikungunya virus (CHIKV): Full length NSP2 enzyme counterscreen (CHIKV-NSP2). Full-length CHIKV NSP2 protease enzymatic counterscreen. shares compounds with nsP2pro primary. actives 39% (n = 410). AID 1964101, 2024. Potency, µM (doses to about 50.7 µM), for inactives: at the top dose activity change, negative = inhibition, most hits filed as inhibitors; note: nearly all actives have a fitted effect of over 65% in size
# Furin counterscr – Selectivity profile for inhibitors of NSP2Pro chikungunya virus (CHIKV): Human furin counterscreen. Potency, µM (titrated, usually from 50.6 µM), inactives show at the top dose activity change, negative = inhibition, hits mostly inhibitors. Recombinant human furin enzymatic counterscreen, fluorogenic substrate. actives 6% (n = 410). shares compounds with nsP2pro primary
# nsP2 NS23 pep – Selectivity profile for inhibitors of NSP2Pro chikungunya virus (CHIKV): Endogenous NS2/3 peptide Counterscreen. shares compounds with nsP2pro primary. Purified CHIKV nsP2 protease, endogenous NS2/3 peptide cleavage. Potency, µM (series often up to 51 µM), for the others: top-dose activity change, negative = inhibition, most hits filed as inhibitors. actives 34% (n = 410); note: nearly all actives have a fitted effect of over 55% in size
# Papain counter – Selectivity profile for inhibitors of NSP2Pro chikungunya virus (CHIKV): Papain Counterscreen; Potency, µM (highest dose often 51 µM), for inactives: at the highest dose activity change, negative = inhibition, actives largely listed as inhibitors; shares compounds with nsP2pro primary; actives 5% (n = 410); purified papain protease activity, enzymatic inhibition; AID 1964104, 2024
# Target sequence (P00784 whole entry, looked up): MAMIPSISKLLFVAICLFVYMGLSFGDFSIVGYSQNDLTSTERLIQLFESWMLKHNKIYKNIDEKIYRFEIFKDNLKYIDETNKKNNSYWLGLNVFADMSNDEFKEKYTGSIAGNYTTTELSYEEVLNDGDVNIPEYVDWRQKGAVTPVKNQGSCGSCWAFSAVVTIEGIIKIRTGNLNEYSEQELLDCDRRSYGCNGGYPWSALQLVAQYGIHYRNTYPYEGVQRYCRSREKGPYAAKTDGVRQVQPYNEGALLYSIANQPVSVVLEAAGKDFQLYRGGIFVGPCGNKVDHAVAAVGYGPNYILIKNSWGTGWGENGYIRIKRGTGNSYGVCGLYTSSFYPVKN
# nsP2pro confirm – Confirmatory qHTS for inhibitors of NSP2Pro chikungunya virus (CHIKV); shares compounds with nsP2pro primary; CHIKV nsP2 protease enzymatic activity, qHTS; Potency, µM (top dose mostly 25.5 µM), without a hit: top-dose activity change, negative = inhibition, usual class: inhibitors; actives 43% (n = 410); note: nearly all actives have a fitted effect of over 75% in size
# HCV NS3 4A cs – Selectivity profile for inhibitors of NSP2Pro chikungunya virus (CHIKV): NS34A-HCV Counterscreen; AID 1964106, 2024; Potency, µM (highest dose often 50.9 µM), hits mostly inhibitors; shares compounds with nsP2pro primary; HCV NS3/4A protease biochemical counterscreen; actives 20% (n = 410); note: nearly all actives have a fitted effect of over 55% in size
# * = called active by the depositor; i = inactive; ? = inconclusive; ! = not confirmed by another sample; [ ] = dose if it differs, or a comment. Calls come from the whole dose curve. % is set by controls: 0 for no effect and ±100 for the full control effect; potency is the fitted concentration of half-maximal effect.
SMILES,nsP2pro primary,others
O=C(O)c1cccc(-c2noc(-c3cccc(F)c3)n2)c1,i,
COc1ccc(C(=O)Nc2cnc(-c3ccc(Cl)cc3)nc2)cc1,-1%,
CNC(C)CC1CCCC1 (stereo not given),-4%,
CCN(CCNC(=O)C1CCCCC(=O)N1C)Cc1ccccc1 (stereo not given),-4%,
Cc1cc(-c2nc(C(=O)Nc3cn(C4CCOCC4)nc3C(N)=O)co2)ccn1,11%,
COc1cc(C(=O)O)cc(OC)c1O,?,CHIKV nsP2 cell=-4%;CHIKV NSP2 FL=?;Furin counterscr=-2%;nsP2 NS23 pep=i;Papain counter=-6%;nsP2pro confirm=2%;HCV NS3 4A cs=i
O=C(Nc1ccc(N2CCC(c3ccccc3)C2)c(C(=O)O)c1)c1ccc(Cl)cc1 (stereo not given),3.5µM*,CHIKV nsP2 cell=30%;CHIKV NSP2 FL=3.7µM*;Furin counterscr=?;nsP2 NS23 pep=12µM*;Papain counter=9%;nsP2pro confirm=7.1µM*;HCV NS3 4A cs=3.7µM*
Cc1ccc(CNC(=O)N2CCCC(CN3CCC(C)CC3)CC2)cc1 (stereo not given),-5%,
C=CC(=O)N1C/C(=C\c2ccc([N+](=O)[O-])cc2)C(=O)/C(=C/c2ccc([N+](=O)[O-])cc2)C1,3.5µM*!,CHIKV nsP2 cell=?;CHIKV NSP2 FL=?;Furin counterscr=-14%;nsP2 NS23 pep=2.9µM*;Papain counter=-14%;nsP2pro confirm=?;HCV NS3 4A cs=i
CC(=O)NCCc1c[nH]c2ccccc12,4%[39.2 µM],
CCCCCCCCCCCCCCCC(=O)O,-15%,
CN[C@H]1C[C@@H](N)[C@H](O)[C@@H](O[C@@H]2O[C@H](CO)[C@H](O)[C@@H]3OC4(O[C@H]23)O[C@H]([C@@H](N)CO)[C@H](O)[C@H](O)[C@H]4O)[C@@H]1O (stereo not given in full),31%,
COc1ccc(CCNC(=O)CCn2c(=O)c3ccccc3n(CC(=O)Nc3cc(Cl)ccc3C)c2=O)cc1OC,-11%,
COc1ccc(NC(=O)c2nc(S(=O)(=O)Cc3ccc(C)cc3)ncc2Cl)cc1,-30%,
CC(Nc1ccc([S+](=O)([O-])Nc2nccs2)cc1)c1ccccc1 (stereo not given),-5%,
CC(C(=O)O)C1CCC2(C)C3C(=O)C=C4C(CCC(=O)C4(C)C)C3(C)CCC12C (stereo not given),7%[10 µM],
O=C(NCc1cccc(F)c1)c1nc2c(o1)CCN(CC1CCCC1)CC2,3.5µM*,
O=C(C1CCOCC1)N1CCC(c2nc(C3CCOCC3)no2)CC1,i,
Cc1c[nH]c2ncnc(N3CCC(CN)(C(=O)Nc4cccc(OC(=O)N(C)C)c4)CC3)c12,70%,
Cn1ncc2c(-c3ccc([S+](C)(=O)[O-])cc3)cc(C(=O)N3CCCC3)nc21,0%,
CC(=O)OC1(C)CC(O)C2(O)C=COC(OC3OC(CO)C(O)C(O)C3O)C12 (stereo not given),-2%[10 µM],
CS(=O)(=O)c1ncc(Cl)c(C(=O)N2CCN(c3cccc(Cl)c3)CC2)n1,1.6µM*,CHIKV nsP2 cell=1.5µM*;CHIKV NSP2 FL=5.8µM*;Furin counterscr=4%;nsP2 NS23 pep=8.2µM*;Papain counter=-3%;nsP2pro confirm=4.5µM*;HCV NS3 4A cs=i
O=C1CCCC2=C1C(c1[nH]ncc1Cl)NC(=NCc1nccs1)N2 (stereo not given),2%,
CCOC(=O)c1ccc(NC(=O)CN2CCCCC2)cc1,9%,
CCCCCCCCCCCCCCCc1cccc(O)c1C(=O)O,84%,
SMILES,nsP2pro primary,others
CCN1CCN(c2ncc3c(n2)CCN(Cc2ccc(OC)c(OC)c2)C3)CC1,11µM*,
Cn1cc(C(=O)N2CCc3[nH]cnc3C2C2CCN(C(=O)C3CCOCC3)CC2)cn1 (stereo not given),?,CHIKV nsP2 cell=-2%;CHIKV NSP2 FL=6.5µM*;Furin counterscr=-7%;nsP2 NS23 pep=?;Papain counter=-2%;nsP2pro confirm=?;HCV NS3 4A cs=9.2µM*
COC1CN(c2cccc(F)c2)C12CCN(C(=O)CC1CCCCC1)CC2 (stereo not given),-5%,
Cc1cc(C)nc(NC(=S)N2CCN(c3ccc(Cl)cc3S(C)(=O)=O)CC2)c1,i,
COc1c(NS(=O)(=O)c2ccc(C)cc2)cccc1C(=O)Nc1nc(-c2ccccc2)cs1,-10%,
COc1ccc(CC(=O)N(C)C2CCc3ccccc3C2)cc1 (stereo not given),-3%[39.2 µM],
CCOc1ccccc1C(=O)NCc1coc(-c2ccc(OC(F)F)c(OC(C)C)c2)n1,-7%,
Cc1cnc(CC2CCCN(Cc3ccc(F)cc3F)C2)n1Cc1ccccc1 (stereo not given),i,
N#CC1=C2SCN(C3CCCCC3)CN2C(=O)CC1c1ccc(F)cc1 (stereo not given),?,CHIKV nsP2 cell=?;CHIKV NSP2 FL=-2%;Furin counterscr=-7%;nsP2 NS23 pep=1.8µM*;Papain counter=-13%;nsP2pro confirm=13µM*;HCV NS3 4A cs=i
O=C(NCc1ccc(F)cc1)c1nnc(Cc2cccc(F)c2)o1,-14%,
